From PubChem BioAssay
G9a inh: inhibitors of human histone lysine methyltransferase G9a; G9a H3K9 monomethylation, AlphaScreen, 2 h; Potency, µM (doses to about 102 µM), inactives show at the highest dose activity, negative = inhibition, usual class: inhibitors; 8.8% of 350,000 active; note: potency is the fitted concentration of half-maximal effect; nearly all actives have a fitted effect of over 75% in size
Target sequence (Q96KQ7 913-1193 limits assumed): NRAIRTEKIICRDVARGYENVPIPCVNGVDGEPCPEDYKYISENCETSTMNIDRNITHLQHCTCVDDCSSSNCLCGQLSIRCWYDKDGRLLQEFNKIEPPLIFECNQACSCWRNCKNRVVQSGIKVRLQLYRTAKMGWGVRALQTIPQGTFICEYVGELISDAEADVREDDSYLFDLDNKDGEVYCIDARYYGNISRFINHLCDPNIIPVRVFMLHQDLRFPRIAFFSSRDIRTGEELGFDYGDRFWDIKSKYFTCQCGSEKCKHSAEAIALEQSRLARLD
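Quantitative HTS format: methyltransferase activity on a biotin-tagged H3K9 peptide is measured by AlphaScreen, using a rabbit anti-monomethyl-H3K9 antibody with streptavidin donor and anti-IgG acceptor beads. Final levels are 20 nM enzyme, 500 nM peptide, 20 uM SAM; 2 h RT.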
Sfp inh: blocks B. subtilis Sfp PPTase activity. Q9F4F7. Biochemical Sfp PPTase activity, qHTS. Potency, µM, for inactives: largest response in the series, negative = inhibition, actives largely listed as inhibitors. 3.5% of 310,000 active. AID 1490;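 note: the enzyme is Sfp with the accession as filed and its product quenches rhodamine fluorescence; potency is the fitted concentration of half-maximal effect; 0% = enzyme reaction without inhibitor and -100% = no enzyme wells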
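Step 1, compound plus 15 nM Sfp-PPTase, 15 min, room temperature. Step 2, add rhodamine-CoA (5 uM) and BHQ-2-YbbR (12.5 uM). Step 3, read 525/598 nm fluorescence at 0 and 30 min.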
CCT modulator: changes cytosolic chaperonin activity. AID 651819. purified chaperonin ATPase assay, HTRF ADP detection, 30 min. 0.3% of 360,000 active. activity change, % (concentration not given with the values), hits read low; in the data active = activity change below about -30%
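ATPase activity: ADP formed was measured by HTRF Transcreener (665/615 nm ratio) after 30 min at 37 deg C with 10 uM ATP. Compounds screened at one 76 uM concentration against 40 or 20 nM TRiC in Tris pH 7.4/KCl/MgCl2/DTT buffer.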
PLK1 PBD inh: inhibitors of human PLK1 polo-box domain binding; P53350; Plk1 PBD binding of FITC phosphopeptide, fluorescence polarization; Potency, µM, for the others: max response, negative = inhibition, most hits filed as inhibitors; 2.8% of 360,000 active; note: potency is the fitted concentration of half-maximal effect; series mostly up to about 57 µM; nearly all actives have a fitted effect of over 65% in size
VDR inhibitor: vitamin D3 receptor (human) inhibition; P11473; VDR-SRC2-3 peptide fluorescence polarization, 2 h; Potency, µM, for inactives: max response, negative = inhibition, hits mostly inhibitors; 0.93% of 400,000 active; AID 504847; note: potency is the fitted concentration of half-maximal effect
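Fluorescence polarization assay measuring small-molecule disruption of VDR binding to the coregulator peptide SRC2-3. Compounds were pin-transferred (23 nl) into the reagent mix and incubated 2 h at room temperature before reading.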
MmCpn inh: blocks the Methanococcus maripaludis chaperonin Mm-Cpn; purified Mm-Cpn ATPase, ADP Transcreener TR-FRET; Potency, µM (doses to about 76.9 µM), for the others: at the highest dose activity, negative = inhibition, most hits filed as inhibitors; 0.031% of 330,000 active; note: potency is the fitted concentration of half-maximal effect; nearly all actives have a fitted effect of over 80% in size
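Purified archaeal Mm-CPN (25nM final) preincubated 10 min at 37degC with compound, then 10uM ATP for 30 min at 37degC; ADP measured by HTRF Transcreener TR-FRET; buffer 30 mM TRIS pH 7.4, 100mM KCl, 5mM MgCl2, 1mM DTT.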
* = called active by the depositor; ? = inconclusive; . = no result shown; [ ] = dose if it differs, or a comment. Only some compounds are listed: those with a hit (about 10% of all), similar ones and a draw of the others. Unless noted, calls come from the whole dose curve; as a rule, active = well fitted curve in the direction sought with a large enough effect; inconclusive = small, poorly fitted or top-dose-only effect, or another doubt; inactive = no such curve, though single readings can be large; an effect the other way counts as inactive or inconclusive. Unless noted, % is set by controls: 0 for no effect and ±100 for the full control effect.

SMILES	G9a inh	Sfp inh	CCT modulator	PLK1 PBD inh	VDR inhibitor	MmCpn inh
COc1ccc(NC(=O)c2cccs2)cc1	-10%[59 µM]	12%	0	-2%	-17%	0%
O=C(NC(=S)Nc1ccccc1C(=O)O)c1cncc(Br)c1	2µM*	10µM*	2	9.5µM*	50µM*	-1%
Oc1ccc(-c2cn3c(n2)SCC3)cc1	8.9µM*	-2%	-1	-10%	-6%	0%
O=C(Nc1ccccc1)c1c(F)cccc1F	-22%[12.7 µM]	9%	-1	0%	-5%	4%
CCn1c(CN2CCOCC2)nc2cc(NC(=O)c3ccccc3[N+](=O)[O-])ccc21	-16%[59 µM]	.	.	.	5%	.
Cc1ccc(O)c(N=Cc2cc(Cc3ccccc3)cc([N+](=O)[O-])c2O)c1	?	8.9µM*	-6	?	-10%	0%
COc1ccc(/C=N/Nc2ccc(C(=O)O)cc2)cc1OC	-36%	5%	1	-3%	-5%	-5%
COc1ccc(NC(=O)CN2C(=O)C(c3ccc(C)cc3)=NC23CCCCCC3)cc1Cl	6%[59 µM]	.	.	.	8%	.
O=C(O)c1cc([N+](=O)[O-])cc([N+](=O)[O-])c1N1CCN(c2cccc(C(F)(F)F)c2)CC1	56µM*	-7%	-1	4%	-6%	?
CCOc1ccc(CCNC(=O)CCCc2nnc3n(C)c(=O)c4sccc4n23)cc1OCC	2%[59 µM]	.	.	.	1%	.
CCOC(=O)C1=C(c2ccccc2)Nc2ncnn2C1c1ccc(C(=O)O)cc1 (configuration not stated)	.	10%	0	-5%	6%	-1%
OCCNC(=S)Nc1ccc2nsnc2c1	35µM*	-39%	0	-11%	-2%	?
CC1CCCCC12NC(=S)N(c1ccccc1)N2 (configuration not stated)	.	18µM*	-4	-15%	1%	0%
Cc1cc(Nc2ccc(C)c(Cl)c2)n2nc(Cc3ccccc3)nc2n1	21%[59 µM]	.	.	.	4%	.
CC(C)(CCC(=S)N1CCOCC1)C1CCCCC1	8.9µM*	-89%	-40*	12µM*	?	-2%
CCOC(=O)c1ccc(C(=S)N2CCCC2)cc1	10µM*	40µM*	-1	7.5µM*	-8%	2%
COc1ccccc1CNC(=O)c1ccc2c(c1)CCN2S(=O)(=O)c1ccc(Cl)cc1	8%[59 µM]	.	.	.	5%	.
O=C(C=Cc1cccs1)c1ccc(Cl)s1	.	.	-2	-12%	40µM*	.
C/C(=N/NS(=O)(=O)c1ccc(C)cc1)c1cccc(NC(=O)c2cccc(Cl)c2)c1	39%[12.7 µM]	14%	3	-10%	-3%	1%
COCCCNS(=O)(=O)c1ccc(Oc2ncc(C(F)(F)F)cc2Cl)cc1	-2%[59 µM]	-24%	-2	-6%	10%	-2%
CO[C@@H]1COC(=O)[C@@H](C)COC(=O)[C@@H](C)NC(=O)C/C=C\[C@@H]1C	.	-13%	.	.	.	.
CC1=C(C(=O)Nc2ccccc2)C2(CCCCC2)C(C#N)=C(SCC(N)=O)N1	10%	10%	-1	3.4µM*	?	0%
COc1cccc(NC(=O)Cn2c(=O)n(CC(=O)NCc3ccc(C)cc3)c(=O)c3sccc32)c1	-27%[59 µM]	.	.	.	18%	.
O=C(O)C(c1ccccc1)N1C(=O)/C(=C\c2ccc(O)c(O)c2)SC1=S (configuration not stated)	7.9µM*	-9%	0	-16%	-12%	-3%
CCn1c(=O)c2c(nc3n2CCN3c2ccc(OC)cc2)n(C)c1=O	3%[59 µM]	.	.	.	5%	.
Cc1cccc(NC(=O)c2sc3nc4c(cc3c2N)CN(Cc2ccccc2)CC4)c1	-2%[59 µM]	.	.	.	-1%	.
